The panel holds about 79,000 compounds, 15% with a hit somewhere; the sample as a whole holds those more often. A number with no mark means an inactive call. Activity calls are given as the source filed them. Rule as the data show it: active = growth inhibition above about 70%; inactive = the rest.
Experiments:
[1] = NCI Yeast Anticancer Drug Screen. Data for the rad52 strain (AID 147);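 also: 0% = growth of vehicle-treated control cultures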; conditions: S. cerevisiae rad52 mutant growth inhibition, active compounds read high
How it was run: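 Yeast strain carrying a DNA damage repair alteration was exposed to test compounds. Growth inhibition was measured relative to vehicle-treated controls.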

[2] = NCI Yeast Anticancer Drug Screen. Data for the rad50EPP+ strain (AID 151);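 also: 0% = growth of vehicle-treated control cultures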; conditions: S. cerevisiae rad50 mutant strain, active compounds read high
How it was run: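 Yeast strain carrying rad50 alteration (rad50EPP+) exposed to compounds; growth inhibition measured relative to vehicle-treated controls.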

[3] = NCI Yeast Anticancer Drug Screen. Data for the mgt1 strain (AID 153); conditions: S. cerevisiae mgt1 mutant growth inhibition, active compounds read high
How it was run: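 Yeast mgt1 strain (DNA repair/cell-cycle alteration panel) exposed to compounds; growth inhibition measured relative to vehicle-treated controls.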

[4] = NCI Yeast Anticancer Drug Screen. Data for the rad50 strain (AID 155);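 also: 0% = growth of vehicle-only cultures of the same strain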; conditions: S. cerevisiae rad50 strain growth inhibition, active compounds read high
How it was run: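 Inhibition values express reduced yeast growth in compound-treated cultures relative to vehicle-treated controls.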

[5] = NCI Yeast Anticancer Drug Screen. Data for the mec2-1 strain (AID 157); conditions: S. cerevisiae mec2-1 strain, active compounds read high
How it was run: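 mec2-1 yeast strain, carrying an alteration in DNA damage repair or cell cycle control, was exposed to compounds; growth inhibition was measured relative to vehicle-treated controls.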

[6] = NCI Yeast Anticancer Drug Screen. Data for the rad14 strain (AID 159);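 also: 0% = growth of vehicle-treated control cultures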; conditions: S. cerevisiae rad14 strain growth inhibition, active compounds read high
How it was run: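 A mutant yeast strain defective in DNA damage repair is treated with compound; inhibition of its growth is scored against untreated, vehicle-exposed cultures.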

[7] = NCI Yeast Anticancer Drug Screen. Data for the sgs1 mgt1 strain (AID 161);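 also: 0% = growth of cultures given vehicle only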; conditions: S. cerevisiae sgs1 mgt1 strain, active compounds read high
How it was run: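 Percent growth inhibition was derived by comparing compound-exposed mutant yeast with vehicle-exposed cultures. The strain carries alterations in DNA damage repair.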

[8] = NCI Yeast Anticancer Drug Screen. Data for the CLN2oe strain (AID 163);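 also: 0% = growth of vehicle-only control cultures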; conditions: S. cerevisiae CLN2oe strain, active compounds read high
How it was run: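 Yeast cells carrying a defined cell-cycle control alteration were exposed to test compounds. Growth inhibition was scored against vehicle-treated control cultures.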

[9] = NCI Yeast Anticancer Drug Screen. Data for the cln2 rad14 strain (AID 165);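 also: 0% = growth equal to vehicle treated cultures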; conditions: S. cerevisiae cln2 rad14 strain, active compounds read high
How it was run: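 Yeast carrying cln2 and rad14 alterations (cell cycle control and DNA damage repair) were exposed to compounds. Growth inhibition was measured against vehicle-treated controls.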

[10] = NCI Yeast Anticancer Drug Screen. Data for the bub3 strain (AID 167); conditions: S. cerevisiae bub3 mutant strain, active compounds read high
How it was run: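 Steps: expose the mutant yeast strain to compound; grow alongside vehicle-treated cultures; measure growth; express inhibition against the vehicle cultures.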

[11] = NCI Yeast Anticancer Drug Screen. Data for the wt2 strain (AID 169);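 also: 0% = growth of vehicle-treated yeast cultures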; conditions: S. cerevisiae wt2 strain growth inhibition, active compounds read high
How it was run: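 Yeast cells were exposed to test compounds, and growth inhibition was measured relative to vehicle-treated controls.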

[12] = NCI Yeast Anticancer Drug Screen. Data for the mlh1 strain (AID 171);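 also: 0% = growth of vehicle-treated control cultures of the same strain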; conditions: S. cerevisiae mlh1 strain growth inhibition, active compounds read high
How it was run: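 Yeast carrying a defined genetic alteration in DNA damage repair or cell cycle control were exposed to test compounds. Growth inhibition was measured relative to vehicle-treated controls.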

[13] = NCI Yeast Anticancer Drug Screen. Data for the sgs1 strain (AID 173);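 also: 0% = growth of vehicle-only control cultures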; conditions: S. cerevisiae sgs1 mutant, active compounds read high
How it was run: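 Yeast mutant strains carrying defined defects in DNA damage repair or cell cycle control were exposed to test compounds. Growth inhibition was scored against vehicle-treated controls.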

[14] = NCI Yeast Anticancer Drug Screen. Data for the mlh1 rad18 strain (AID 175); conditions: S. cerevisiae mlh1 rad18 strain growth inhibition, active compounds read high
How it was run: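 Growth inhibition of the yeast strain was measured after compound exposure and expressed relative to vehicle-treated controls. The strain carries defined defects in DNA damage repair.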

[15] = NCI Yeast Anticancer Drug Screen. Data for the rad18 strain (AID 177); conditions: S. cerevisiae rad18 mutant growth inhibition, active compounds read high
How it was run: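 Yeast carrying a defined DNA damage repair alteration were exposed to compounds. Growth inhibition was expressed relative to vehicle-treated controls.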

[16] = at 5.0 µM (retest, dose inferred, filed as 0.5)
[17] = at 50.0 µM (retest, dose inferred, filed as 5.0)

CC(C)(C)c1cc([N+](=O)[O-])cc([N+](=O)[O-])c1O
growth inhibition ([1]; at 1.2 µM): -11%
growth inhibition ([1]; at 3.7 µM): -17%
growth inhibition ([1]; at 11.0 µM): -1%
growth inhibition ([1]; at 33.0 µM): 17%
growth inhibition ([1]; at 100.0 µM): 33%
growth inhibition ([2]; at 1.2 µM): -54%
growth inhibition ([2]; at 3.7 µM): -54%
growth inhibition ([2]; at 11.0 µM): -44%
growth inhibition ([2]; at 33.0 µM): -25%
growth inhibition ([2]; at 100.0 µM): -13%
growth inhibition ([3]; at 1.2 µM): -52%
growth inhibition ([3]; at 3.7 µM): -34%
growth inhibition ([3]; at 11.0 µM): 21%
growth inhibition ([3]; at 33.0 µM): -11%
growth inhibition ([3]; at 100.0 µM): 43%
growth inhibition ([4]; at 1.2 µM): -24%
growth inhibition ([4]; at 3.7 µM): -26%
growth inhibition [4, 16]: 46%
growth inhibition ([4]; at 11.0 µM): -5%
growth inhibition ([4]; at 33.0 µM): 1%
growth inhibition [4, 17]: 100% (active)
growth inhibition ([4]; at 50.0 µM): 78.8% (active)
growth inhibition ([4]; at 100.0 µM): 22%
growth inhibition ([5]; at 1.2 µM): -61%
growth inhibition ([5]; at 3.7 µM): -47%
growth inhibition [5, 16]: 66%
growth inhibition ([5]; at 11.0 µM): -25%
growth inhibition ([5]; at 33.0 µM): -8%
growth inhibition [5, 17]: 99% (active)
growth inhibition ([5]; at 50.0 µM): 72.2% (active)
growth inhibition ([5]; at 100.0 µM): 7%
growth inhibition ([6]; at 1.2 µM): -19%
growth inhibition ([6]; at 3.7 µM): -12%
growth inhibition ([6]; at 11.0 µM): 6%
growth inhibition ([6]; at 33.0 µM): 26%
growth inhibition ([6]; at 100.0 µM): 29%
growth inhibition [7, 16]: 0%
growth inhibition [7, 17]: 38%
growth inhibition ([7]; at 50.0 µM): 84.3% (active)
growth inhibition ([8]; at 1.2 µM): 9%
growth inhibition ([8]; at 3.7 µM): 1%
growth inhibition ([8]; at 11.0 µM): 12%
growth inhibition ([8]; at 33.0 µM): 25%
growth inhibition ([8]; at 100.0 µM): 28%
growth inhibition [9, 16]: 46%
growth inhibition [9, 17]: 21%
growth inhibition ([9]; at 50.0 µM): 73.4% (active)
growth inhibition ([10]; at 1.2 µM): -17%
growth inhibition ([10]; at 3.7 µM): -15%
growth inhibition [10, 16]: -13%
growth inhibition ([10]; at 11.0 µM): -2%
growth inhibition ([10]; at 33.0 µM): 9%
growth inhibition [10, 17]: 39%
growth inhibition ([10]; at 50.0 µM): 68.6%
growth inhibition ([10]; at 100.0 µM): 21%
growth inhibition ([11]; at 1.2 µM): -35%
growth inhibition ([11]; at 3.7 µM): -29%
growth inhibition ([11]; at 11.0 µM): -11%
growth inhibition ([11]; at 33.0 µM): 23%
growth inhibition ([11]; at 100.0 µM): 47%
growth inhibition ([12]; at 1.2 µM): -38%
growth inhibition ([12]; at 3.7 µM): -33%
growth inhibition ([12]; at 11.0 µM): -4%
growth inhibition ([12]; at 33.0 µM): 10%
growth inhibition ([12]; at 100.0 µM): 42%
growth inhibition ([13]; at 1.2 µM): -20%
growth inhibition ([13]; at 3.7 µM): -8%
growth inhibition ([13]; at 11.0 µM): 15%
growth inhibition ([13]; at 33.0 µM): 40%
growth inhibition ([13]; at 100.0 µM): 46%
growth inhibition [14, 16]: 50%
growth inhibition [14, 17]: 100% (active)
growth inhibition ([14]; at 50.0 µM): 67.7%
growth inhibition ([15]; at 1.2 µM): -30%
growth inhibition ([15]; at 3.7 µM): -13%
growth inhibition ([15]; at 11.0 µM): -18%
growth inhibition ([15]; at 33.0 µM): 17%
growth inhibition ([15]; at 100.0 µM): 30%

Oc1cccnc1[Se]
growth inhibition ([1]; at 1.2 µM): 4%
growth inhibition ([1]; at 3.7 µM): 7%
growth inhibition ([1]; at 11.0 µM): 55%
growth inhibition ([1]; at 33.0 µM): 99% (active)
growth inhibition ([1]; at 100.0 µM): 99% (active)
growth inhibition ([2]; at 1.2 µM): 1%
growth inhibition ([2]; at 3.7 µM): 9%
growth inhibition ([2]; at 11.0 µM): 33%
growth inhibition ([2]; at 33.0 µM): 74% (active)
growth inhibition ([2]; at 100.0 µM): 96% (active)
growth inhibition ([3]; at 1.2 µM): -4%
growth inhibition ([3]; at 3.7 µM): -3%
growth inhibition ([3]; at 11.0 µM): -2%
growth inhibition ([3]; at 33.0 µM): 68%
growth inhibition ([3]; at 100.0 µM): 99% (active)
growth inhibition ([4]; at 1.2 µM): 2%
growth inhibition ([4]; at 3.7 µM): 6%
growth inhibition [4, 16]: -15%
growth inhibition ([4]; at 11.0 µM): 60%
growth inhibition ([4]; at 33.0 µM): 98% (active)
growth inhibition [4, 17]: 55%
growth inhibition ([4]; at 50.0 µM): 99% (active)
growth inhibition ([4]; at 100.0 µM): 99% (active)
growth inhibition ([5]; at 1.2 µM): -3%
growth inhibition ([5]; at 3.7 µM): -5%
growth inhibition [5, 16]: -2%
growth inhibition ([5]; at 11.0 µM): -3%
growth inhibition ([5]; at 33.0 µM): 38%
growth inhibition [5, 17]: -10%
growth inhibition ([5]; at 50.0 µM): 97.5% (active)
growth inhibition ([5]; at 100.0 µM): 98% (active)
growth inhibition ([6]; at 1.2 µM): 1%
growth inhibition ([6]; at 3.7 µM): 1%
growth inhibition ([6]; at 11.0 µM): 5%
growth inhibition ([6]; at 33.0 µM): 95% (active)
growth inhibition ([6]; at 100.0 µM): 99% (active)
growth inhibition [7, 16]: -10%
growth inhibition [7, 17]: 4%
growth inhibition ([7]; at 50.0 µM): 95.3% (active)
growth inhibition ([8]; at 1.2 µM): -3%
growth inhibition ([8]; at 3.7 µM): 3%
growth inhibition ([8]; at 11.0 µM): -8%
growth inhibition ([8]; at 33.0 µM): 2%
growth inhibition ([8]; at 100.0 µM): 37%
growth inhibition [9, 16]: 7%
growth inhibition [9, 17]: 6%
growth inhibition ([9]; at 50.0 µM): 99% (active)
growth inhibition ([10]; at 1.2 µM): -6%
growth inhibition ([10]; at 3.7 µM): -7%
growth inhibition [10, 16]: -21%
growth inhibition ([10]; at 11.0 µM): -13%
growth inhibition ([10]; at 33.0 µM): -5%
growth inhibition [10, 17]: -18%
growth inhibition ([10]; at 50.0 µM): 99.2% (active)
growth inhibition ([10]; at 100.0 µM): 63%
growth inhibition ([11]; at 1.2 µM): -5%
growth inhibition ([11]; at 3.7 µM): -9%
growth inhibition ([11]; at 11.0 µM): -15%
growth inhibition ([11]; at 33.0 µM): 97% (active)
growth inhibition ([11]; at 100.0 µM): 99% (active)
growth inhibition ([12]; at 1.2 µM): -2%
growth inhibition ([12]; at 3.7 µM): 2%
growth inhibition ([12]; at 11.0 µM): 11%
growth inhibition ([12]; at 33.0 µM): 98% (active)
growth inhibition ([12]; at 100.0 µM): 99% (active)
growth inhibition ([13]; at 1.2 µM): -1%
growth inhibition ([13]; at 3.7 µM): 21%
growth inhibition ([13]; at 11.0 µM): 11%
growth inhibition ([13]; at 33.0 µM): 98% (active)
growth inhibition ([13]; at 100.0 µM): 99% (active)
growth inhibition [14, 16]: 7%
growth inhibition [14, 17]: 59%
growth inhibition ([14]; at 50.0 µM): 98% (active)
growth inhibition ([15]; at 1.2 µM): -2%
growth inhibition ([15]; at 3.7 µM): 3%
growth inhibition ([15]; at 11.0 µM): 20%
growth inhibition ([15]; at 33.0 µM): 94% (active)
growth inhibition ([15]; at 100.0 µM): 99% (active)
